Assay results from PubChem BioAssay (NCI).
Where “and” joins values, the source holds several entries; their conditions need not be identical. Equal entries are not always repeated. Compounds without any hit were thinned out: in the full panel of roughly 79,000, 15% have a hit. Some compounds were tested as several samples or in several runs, with calls that do not always agree. Calls of active or inactive are those of the source. Rule as the data show it: active = growth inhibition above about 70%; inactive = the rest.

How the values were obtained:
[1] = NCI Yeast Anticancer Drug Screen. Data for the rad50 strain (AID 155);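 also: 0% = growth of vehicle-only cultures of the same strain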; details: S. cerevisiae rad50 strain growth inhibition, stronger effect = higher value
How it was run: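 Compounds were tested on a yeast strain with an engineered DNA damage repair alteration; the reported value is growth inhibition normalised to vehicle treatment.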

[2] = NCI Yeast Anticancer Drug Screen. Data for the mec2-1 strain (AID 157); details: S. cerevisiae mec2-1 strain, stronger effect = higher value
How it was run: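 mec2-1 yeast strain, carrying an alteration in DNA damage repair or cell cycle control, was exposed to compounds; growth inhibition was measured relative to vehicle-treated controls.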

[3] = NCI Yeast Anticancer Drug Screen. Data for the sgs1 mgt1 strain (AID 161);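 also: 0% = growth of cultures given vehicle only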; details: S. cerevisiae sgs1 mgt1 strain, stronger effect = higher value
How it was run: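 Compounds are added to genetically altered yeast, and growth is compared with cultures given vehicle alone to give percent inhibition.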

[4] = NCI Yeast Anticancer Drug Screen. Data for the cln2 rad14 strain (AID 165);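 also: 0% = growth equal to vehicle treated cultures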; details: S. cerevisiae cln2 rad14 strain, stronger effect = higher value
How it was run: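 Yeast carrying cln2 and rad14 alterations (cell cycle control and DNA damage repair) were exposed to compounds. Growth inhibition was measured against vehicle-treated controls.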

[5] = NCI Yeast Anticancer Drug Screen. Data for the bub3 strain (AID 167); details: S. cerevisiae bub3 mutant strain, stronger effect = higher value
How it was run: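 Growth of a checkpoint-deficient yeast mutant is measured after compound exposure. Values represent inhibition relative to vehicle.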

[6] = NCI Yeast Anticancer Drug Screen. Data for the mlh1 rad18 strain (AID 175); details: S. cerevisiae mlh1 rad18 strain growth inhibition, stronger effect = higher value
How it was run: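 Growth inhibition of the yeast strain was measured after compound exposure and expressed relative to vehicle-treated controls. The strain carries defined defects in DNA damage repair.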

[7] = at 5.0 µM (retest, dose inferred, filed as 0.5)
[8] = at 50.0 µM (retest, dose inferred, filed as 5.0)

| SMILES | growth inhibition [1, 7] | growth inhibition [1, 8] | growth inhibition ([1]; at 50.0 µM) | growth inhibition [2, 7] | growth inhibition [2, 8] | growth inhibition ([2]; at 50.0 µM) | growth inhibition [3, 7] | growth inhibition [3, 8] | growth inhibition ([3]; at 50.0 µM) | growth inhibition [4, 7] | growth inhibition [4, 8] | growth inhibition ([4]; at 50.0 µM) | growth inhibition [5, 7] | growth inhibition [5, 8] | growth inhibition ([5]; at 50.0 µM) | growth inhibition [6, 7] | growth inhibition [6, 8] | growth inhibition ([6]; at 50.0 µM) |
| --- | --- | --- | --- | --- | --- | --- | --- | --- | --- | --- | --- | --- | --- | --- | --- | --- | --- | --- |
| O=S(=O)(F)c1ccc(Cl)cc1C[P+](c1ccccc1)(c1ccccc1)c1ccccc1 | 20% (inactive) | 77% (active) | 45.9% (inactive) | 22% (inactive) | 82% (active) | 19.9% (inactive) | 13% (inactive) | 76% (active) | 53.5% (inactive) | 0% (inactive) | 54% (inactive) | 11.1% (inactive) | 12% (inactive) | 82% (active) | 38.2% (inactive) | 20% (inactive) | 86% (active) | 69% (inactive) |
| [C-]#[O+].[C-]#[O+].[C-]#[O+].[CH3][Sn]([c]1ccccc1)[c]1ccccc1.[Co].c1ccc([PH+](c2ccccc2)c2ccccc2)cc1 | 99% (active) | 99% (active) | 99.5% (active) | 99% (active) | 100% (active) | 99.5% (active) | 99% (active) | 100% (active) | 99.5% (active) | 99% (active) | 99% (active) | 99% (active) | 99% (active) | 99% (active) | 99.5% (active) | 99% (active) | 99% (active) | 99.3% (active) |
| Cc1ccc([C@H]2N[C@@H]2c2ccccn2)cc1 | -16% (inactive) | -22% (inactive) | 6.35% (inactive) | -18% (inactive) | 1% (inactive) | 7% (inactive) | -5% (inactive) | -12% (inactive) | 3.45% (inactive) | -15% (inactive) | -5% (inactive) | 30.1% (inactive) | -4% (inactive) | -2% (inactive) | -2.75% (inactive) | -5% (inactive) | -10% (inactive) | 19% (inactive) |
| COc1c(O)c2c(c3cc(C(=O)N4CCc5c4c(O)c(OC)c4[nH]c(C(=O)N6CC7CC78C6=CC(=O)c6[nH]cc(C)c68)cc54)[nH]c13)CCN2C(N)=O (stereo not given) | 97% (active) | 97% (active) | 89.8% (active) | 98% (active) | 98% (active) | 93% (active) | 96% (active) | 96% (active) | 90.5% (active) | 95% (active) | 95% (active) | 89% (active) | 94% (active) | 96% (active) | 91% (active) | 98% (active) | 97% (active) | 89.5% (active) |
| C=Cc1ccccc1 (tested in a mixture with another compound) | -1% (inactive) | 2% (inactive) | 16.1% (inactive) and 1.1% (inactive) and -7.7% (inactive) | -6% (inactive) | 0% (inactive) | -1.35% (inactive) and 6.9% (inactive) and -3.75% (inactive) | -2% (inactive) | -1% (inactive) | -11.2% (inactive) and -6.85% (inactive) and -12.4% (inactive) | -3% (inactive) | 3% (inactive) | 1.25% (inactive) and -3.6% (inactive) and 2.15% (inactive) | -5% (inactive) | -4% (inactive) | 23.4% (inactive) and 14.5% (inactive) and 6.1% (inactive) | -1% (inactive) | 1% (inactive) | 12.4% (inactive) and 31.1% (inactive) and -6.6% (inactive) |
| CC(CN1CCCCCCC1)C(C#N)(c1ccccc1)c1ccccc1 (stereo not given) | 4% (inactive) | 47% (inactive) | 66.1% (inactive) | 3% (inactive) | 39% (inactive) | 47.6% (inactive) | 19% (inactive) | 74% (active) | 67.5% (inactive) | 6% (inactive) | 46% (inactive) | 84.1% (active) | 9% (inactive) | 68% (inactive) | 55.4% (inactive) | 10% (inactive) | 55% (inactive) | 70.3% (active) |
| CCC[CH2][Pb]([CH2]CCC)([O]C(C)=O)[O]C(C)=O | 99% (active) | 99% (active) | 90% (active) | 63% (inactive) | 99% (active) | 93.1% (active) | 99% (active) | 94% (active) | 94% (active) | 92% (active) | 98% (active) | 92.3% (active) | 99% (active) | 98% (active) | 92.2% (active) | 100% (active) | 99% (active) | 91.5% (active) |
| NN1CCCC1C(=O)O (stereo not given) | -1% (inactive) | 2% (inactive) | 23.1% (inactive) | -2% (inactive) | -1% (inactive) | 53.1% (inactive) | 0% (inactive) | 0% (inactive) | 28.2% (inactive) | 3% (inactive) | -2% (inactive) | 76.2% (active) | 4% (inactive) | -2% (inactive) | 99.3% (active) | -1% (inactive) | 2% (inactive) | 65.6% (inactive) |
| O=[N+]([O-])O.O=[N+]([O-])O.[NH-]C1CCCCC1[NH-].[Pt+2] (stereo not given) | 33% (inactive) | 96% (active) | 52.1% (inactive) | 25% (inactive) | 95% (active) | 90.7% (active) | 57% (inactive) | 100% (active) | 79.5% (active) | 45% (inactive) | 97% (active) | 86.4% (active) | 56% (inactive) | 100% (active) | 88.9% (active) | 16% (inactive) | 75% (active) | 92.3% (active) |
| N=P(c1ccccc1)(c1ccccc1)c1ccccc1 (tested in a mixture with another compound) | 10% (inactive) | 32% (inactive) | 62.2% (inactive) | 6% (inactive) | 25% (inactive) | 17.3% (inactive) | 14% (inactive) | 32% (inactive) | 44.1% (inactive) | -3% (inactive) | 10% (inactive) | 25.4% (inactive) | -1% (inactive) | 29% (inactive) | 19.1% (inactive) | 6% (inactive) | 27% (inactive) | 59.9% (inactive) |
| CCc1cc2c(cc1-c1csc(C/C(N)=N/O)n1)C(C)(C)CCC2(C)C | 55% (inactive) | 88% (active) | 89.5% (active) | 38% (inactive) | 92% (active) | 90.7% (active) | 52% (inactive) | 93% (active) | 91.4% (active) | 39% (inactive) | 96% (active) | 89.7% (active) | 48% (inactive) | 93% (active) | 91% (active) | 60% (inactive) | 94% (active) | 90.3% (active) |
| c1cc[c]([Sn]([c]2ccccc2)([c]2ccccc2)[CH]2CCCCC2)cc1 | 1% (inactive) | 89% (active) | 92.7% (active) | 7% (inactive) | 94% (active) | 97.2% (active) | 20% (inactive) | 93% (active) | 97.7% (active) | -2% (inactive) | 91% (active) | 98.3% (active) | 1% (inactive) | 93% (active) | 98% (active) | 19% (inactive) | 91% (active) | 97% (active) |
| O=[As]c1ccc(Cl)cc1Cl (stereo not given) | 100% (active) | 99% (active) | 99.7% (active) | 100% (active) | 100% (active) | 99.7% (active) | 99% (active) | 100% (active) | 99.7% (active) | 100% (active) | 99% (active) | 99.3% (active) | 99% (active) | 100% (active) | 99.2% (active) | 100% (active) | 99% (active) | 99.3% (active) |
| ClCCN(CCCl)c1ccc(C=NCCCCN=Cc2ccc(N(CCCl)CCCl)cc2)cc1 | 3% (inactive) | 82% (active) | 88.8% (active) | 10% (inactive) | 47% (inactive) | 47% (inactive) | 8% (inactive) | 62% (inactive) | 82.8% (active) | -10% (inactive) | 82% (active) | 88.6% (active) | -10% (inactive) | 3% (inactive) | 7.15% (inactive) | 63% (inactive) | 95% (active) | 85.8% (active) |
| ClC(C[n+]1ccccc1)c1ccccc1 (stereo not given) | 8% (inactive) | 22% (inactive) | 71% (active) and -9.25% (inactive) | 3% (inactive) | 16% (inactive) | 34.2% (inactive) and -1.25% (inactive) | 10% (inactive) | 35% (inactive) | 64.4% (inactive) and -1.8% (inactive) | 4% (inactive) | 3% (inactive) | -2.5% (inactive) and 7.5% (inactive) | 1% (inactive) | 6% (inactive) | 26.4% (inactive) and 11.1% (inactive) | 10% (inactive) | 51% (inactive) | 60.6% (inactive) and 4.6% (inactive) |
